# Screening data (PubChem BioAssay)
# AmpC inh no detg: AmpC beta-lactamase inhibition without detergent; 0.52% of 330,000 active; P00811; Potency, µM (highest dose often 57.1 µM), for the others: top-dose activity change, negative = inhibition, hits mostly inhibitors; AmpC nitrocefin hydrolysis, absorbance 480 nm, 0.0001% Triton;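 further: potency means the concentration at half of the fitted maximal effect; plate controls were no compound for no effect and no enzyme for full effect; nearly all actives have a fitted effect of over 20% in size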
# Target sequence (P00811 whole entry, looked up): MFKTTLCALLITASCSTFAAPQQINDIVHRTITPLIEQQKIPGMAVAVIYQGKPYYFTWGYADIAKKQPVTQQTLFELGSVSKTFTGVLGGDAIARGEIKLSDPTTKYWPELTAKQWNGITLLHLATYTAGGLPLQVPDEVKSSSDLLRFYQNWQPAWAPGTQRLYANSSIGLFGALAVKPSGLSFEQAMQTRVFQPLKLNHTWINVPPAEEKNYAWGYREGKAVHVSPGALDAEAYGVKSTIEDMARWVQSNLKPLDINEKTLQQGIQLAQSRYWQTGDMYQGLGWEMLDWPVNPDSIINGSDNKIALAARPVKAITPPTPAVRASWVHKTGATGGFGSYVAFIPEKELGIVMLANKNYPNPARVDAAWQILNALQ
#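 20 mM phosphate pH 7.0 + 0.01% (detergent screen) or 0.0001% Triton X-100; 5.3 nM AmpC reagent; cpd preinc 15 min RT; nitrocefin (800 uM stock) to start; A480 q20 s × 4 min; Activity was normalised to no-enzyme and no-compound control wells.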
# NS1 function inh: blocks influenza NS1 protein function. Potency, µM (highest dose often 46.1 µM), for inactives: at the top dose activity, positive = more growth. 0.4% of 270,000 active; calls by dose curve; further: potency means the concentration at half of the fitted maximal effect; actives are rising curves; nearly all actives have a fitted effect of over 50% in size
#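 Read-out: OD600 growth recovery of NS1-expressing budding yeast. Cells grown overnight at 30C in -URA glucose medium, washed, resuspended and diluted 1:100 in 2% galactose assay medium, pH 6.0. Same strain lacking NS1 served as positive control.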
# CHX counter: affects cycloheximide protein synthesis inhibition readout, counter-screen; cell reporter, cycloheximide protein synthesis inhibition counterscreen; max response, %; 12% of 300,000 active; AID 2314; in the data active means max response mostly above about 13%, no sharp cut-off; inactive means mostly below about 14%; further: read at 38.3 µM for the half of the compounds with a filed dose; 0% is about no effect
# Shiga inhibitor: Shiga toxin inhibition | 9.2% of 290,000 active | Vero cells, Shiga toxin protein synthesis inhibition reporter | AID 2315 | inhibition, % at 38.7 µM; in the data active means inhibition mostly above about 28%, no sharp cut-off; inactive means mostly below about 43%; further: 0% is about no effect
# AmpC detergent: AmpC beta-lactamase inhibition with detergent present | P00811 | AmpC hydrolysis of nitrocefin, absorbance 480 nm, 0.01% Triton | Potency, µM (titrated, usually from 114 µM), for the others: top-dose activity change, negative = inhibition, most hits filed as inhibitors | 0.041% of 370,000 active;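 further: potency means the concentration at half of the fitted maximal effect; 0% = no-compound wells and -100% = no-enzyme wells; nearly all actives have a fitted effect of over 25% in size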
#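 20 mM phosphate pH 7.0 + 0.01% (detergent screen) or 0.0001% Triton X-100; 5.3 nM AmpC reagent; cpd preinc 15 min RT; nitrocefin (800 uM stock) to start; A480 q20 s × 4 min; Activity was normalised to no-enzyme and no-compound control wells.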
# * hit, by the source's call; u = inconclusive; x = no result shown; ! = not active in a repeat. Many of the other results were omitted from the sample, so hits are more common in it than they were. Unless noted, the call rests on the fitted dose curve; in most records, active means well fitted curve in the direction sought with a large enough effect; inconclusive means small, poorly fitted or top-dose-only effect, or another doubt; inactive means no such curve, though single readings can be large; an effect the other way counts as inactive or inconclusive.
SMILES,AmpC inh no detg,NS1 function inh,CHX counter,Shiga inhibitor,AmpC detergent
C(=N\n1cnnc1)/c1cccc(OCCOc2ccccc2)c1,9%,-34%,20*,94*,u
Oc1[nH]c2ccccc2c1N=NC(=S)NCC1CCCO1 (stereo not given),-5%,7%,17*,18,3%
Cc1ccc(NC(=O)c2ccc3nc(N4CCOCC4)sc3c2)c(Cl)c1,-14%,1%,16*,4,-7%
CCCCN(CCCC)S(=O)(=O)c1ccc(NC(=O)Cc2cccs2)cc1,u,-1%,35*,27,-11%
N#Cc1cccc(NC(=O)COC(=O)Cn2nc(-c3ccccc3)oc2=O)c1,-9%,x,x,x,u
COc1ccc(CNc2nc(-c3ccccc3)nn2C(=O)c2ccc([N+](=O)[O-])cc2)cc1,-41%,5%,32*,75*,u
COc1ccc(C(=O)NNC(=O)c2ccncc2)cc1[N+](=O)[O-],-8%,5%,-6,-12,-11%
Cn1cccc1/C=C(/C#N)c1ccc(F)cc1,-14%,x,26*,38,9%
COc1ccc(S(=O)(=O)N2CCOC2CNC(=O)C(=O)NCc2ccccc2OC)cc1 (stereo not given),26%,5%,-2,-10,u
COc1cc(NC(=O)c2cc(C(C)C)on2)cc(OC)c1OC,21%,-21%,-2,-4,-2%
COc1ccc(C(=O)Nc2nc3cc(OC)c(OC)cc3c(=O)[nH]2)cc1,-20%,-6%,-3,18,1%
CC(NC(=O)c1cccnc1)c1ccc2c(c1)OCO2 (stereo not given),-10%,-8%,-2,-7,-1%
NS(=O)(=O)c1ccc(NC(=O)Nc2ccccc2F)cc1,x,0%,x,x,x
O=C(c1ccc(Cl)cc1Cl)N1CCc2ccccc21,-22%,3%,0,-6,-21%
CC(=O)c1cc(-c2ccccc2)n(CCC(=O)Nc2cc(C)cc(C)c2)c1C,x,x,x,x,-4%
Cc1cccc(C)c1NC(=O)CSc1nnc(CCCCCNC(=O)OC(C)(C)C)o1,40%,0%,1,-11,-10%
Cc1nnc(NC(=O)CSc2ccccc2N)s1,-22%,11%,26*,38,6%
N=Cc1c(O)n(-c2ccc(C34CC5CC(CC(C5)C3)C4)cc2)c(=O)[nH]c1=O,-6%,19%,48*,27*,u
Cc1ccc(NC(=O)CN(C)C(=O)Nc2ccc(C)cc2)cc1,-2%,-3%,22*,69*,-3%
CCNC(=S)N1CCC(C(O)(c2ccccc2)c2ccccc2)CC1,17%,16%,-3,-13,-6%
C=CCOc1ccc(/C(O)=C2/C(=O)C(=O)N(CCCn3ccnc3)C2c2cccs2)cc1 (stereo not given),-20%,-9%,49*,137*,2%
CCOc1cc(Cl)c(NC(=O)CC)cc1OCC,1%,18%,-3,-3,4%
O=C(Cn1nnc(-c2cccs2)n1)NCc1ccco1,-23%,1%,12*,51*,3%
O=C(OCC(=O)N1CCOCC1)c1cc(F)c(F)cc1Cl,-2%,3%,-3,1,7%
C(=N\Nc1nc2ccccc2[nH]1)/c1ccc2c(c1)OCO2,-24%,x,35*,88*,u
SMILES,AmpC inh no detg,NS1 function inh,CHX counter,Shiga inhibitor,AmpC detergent
Brc1ccc(-c2noc(CCc3ccccc3)n2)o1,-19%,-69%,17*,84*,u
Cc1c(C(=O)O)cnc2cc(-c3ccc(Cl)cc3)nn12,u,-178%,16*,30,u
CC1CN(C(=O)CCNS(=O)(=O)c2ccc(Br)cc2)CC(C)O1 (stereo not given),-15%,x,x,x,u
Cc1ccc(C)c(NC(=O)c2nc(S(C)(=O)=O)ncc2N(Cc2ccc(C(C)(C)C)cc2)Cc2ccco2)c1,x,x,x,x,12%
O=C(CN1C(=O)NC2(CCCC2)C1=O)OCCOc1ccc(Br)cc1,2%,x,x,x,-12%
Cc1ccccc1-c1nnc(SCC(=O)Nc2cccnc2Cl)o1,-3%,x,x,x,x
Cn1nccc1C(=O)N/N=C/c1cccnc1,-1%,-1%,33*,59*,1%
O=C(NCc1nc(-c2ccccc2)no1)c1cccs1,-16%,-81%,7,29,u
Cc1[nH]n(-c2ccccc2)c(=O)c1/C=N/NC(=O)c1ccc(O)cc1O,-39%,-2%,29*,68*,-9%
Cc1oc(-c2ccc(Cl)cc2)cc1C(=O)O,-18%,-135%,43*,46,-9%
O=C(/C=C/c1cccc(F)c1)N1CCc2ccccc21,-12%,-2%,65*,102*,u
CCN(CC(=O)NCc1cccs1)CC(=O)Nc1cccc(S(N)(=O)=O)c1,-16%,x,x,x,-9%
O=C(NCCc1ccccc1F)c1ccc2c(c1)OCCO2,-13%,-17%,-13,-21,-11%
O=C(NCc1cccs1)C(=O)NCC1OCCCN1S(=O)(=O)c1cc(F)ccc1F (stereo not given),4%,5%,7,-3,-7%
O=C(O)C(Oc1ccc2c(c1)oc(=O)c1ccccc12)c1ccccc1 (stereo not given),-22%,0%,-2,-12,4%
COc1cccc(C(=O)O/N=C(\C)c2cnccn2)c1,-3%,-33%,19*,10,9%
CCOCC(=O)Nc1cc(C(=O)NCCc2ccccc2)ccc1Cl,-5%,0%,42*,43*,-1%
CCc1ccc(NC(=O)CCCN2C(=O)C3CC=CCC3C2=O)cc1 (stereo not given),65%,7%,72*,97*,19%
COc1ccc(S(=O)(=O)NCc2ccc(C(=O)O)cc2)cc1,-9%,4%,-3,-1,-8%
CCCC(=O)Nc1nc(-c2ccc(Cl)s2)cs1,-24%,x,38*,28,0%
Cc1sc[n+](CC(=O)c2ccc(Br)cc2)c1C,-13%,-11%,7,-1,4%
CCN1C(=O)/C(=C/N(C)c2ccccc2)OC1=S,1%,-32%,25*,67*,-7%
C=CCn1c(SCC(=O)c2cc(C)n(Cc3cccs3)c2C)nnc1-c1ccncc1,85%,-3%,7,-7,0%
CC(C)Oc1ccc(/C=N/NC(N)=S)cc1,-15%,-6%,61*,67*,-11%
